In all, about 69,000 compounds went through this assay and about 8,600 (12%) showed an effect of 50% or more. The sample holds strong results, similar compounds and a random draw of the others, so the mix is not that of the screen.
Each compound was assayed on Plasmodium berghei (assay: Screen against P. berghei liver stage (PbLuc), transformed with Luciferase, at 10uM). Settings: tested at 10 uM.
Assay type: functional, HepG2
`c1ccc(Cc2nc(CNC3CCOC4(CCOCC4)C3)no2)cc1` (configuration not stated) gave an INHIBITION of -40.7%. For `COc1cccc(OCCN2CC[C@@](O)(C3CCOCC3)[C@H](C)C2)c1`, the INHIBITION was 49.3%. `COCC1CN(C(=O)CS(C)(=O)=O)Cc2ncn(CC3CC3)c21` (configuration not stated) gave an INHIBITION of 50%. In the case of `CN1CCCC1c1cc2cccnc2n1Cc1ccc(F)cc1` (configuration not stated), the INHIBITION is reported as 30.85%. `CCc1noc(C)c1C(=O)NCC(c1ccc(C)cc1)N(C)C` (configuration not stated) was tested, and the INHIBITION was -25.4%. `Cc1cc2c(=O)n3c(nc2s1)CCN(C(=O)c1cnn(C)c1)CC3` was tested, and the INHIBITION was -11.7%. `Cc1cc(C(=O)N(C)Cc2cnn(C)c2C)n(C)n1` showed an INHIBITION of 68.9%. `CC(C(=O)NCCc1ccc2c(c1)OCCO2)n1cncn1` (configuration not stated) was tested, and the INHIBITION was 35.4%. Work on `COc1cccc(CC(=O)N2CCC(O)(C(F)(F)F)C2)c1` (configuration not stated) yielded an INHIBITION of 49.1%. Compound `c1cc(-c2cn[nH]c2)ccc1CN1CCNCC1` has an INHIBITION of 14.6%. Work on `CN(C)c1ncc(NC(=O)c2cccc(Nc3cnn(C)c3)c2)cn1` yielded an INHIBITION of 36.5%. `Cc1cccc(C(=O)N2Cc3ccccc3C3(CCN(C)CC3)C2)n1` gave an INHIBITION of 36.9%. `CS(=O)(=O)N1C[C@H]2CC[C@@H](C1)N(CCC(=O)NCc1ccccc1F)C2` showed an INHIBITION of -7.02%. Work on `Cc1ccc(C(=O)N2C[C@H](OCC3CCOCC3)[C@H]3OCCC[C@H]32)o1` yielded an INHIBITION of -33.9%. `CC(C)NC(=O)CCNC(=O)Nc1ccc(-n2cncn2)c(F)c1` gave an INHIBITION of -18%. In the case of `O=C(Cn1ncc2c(c1=O)CCCC2)Nc1cccc2[nH]ccc12`, the INHIBITION is reported as 30.2%. In the case of `CN(C)Cc1cccc(-c2cccnc2C(=O)NCc2cn(C)cn2)c1`, the INHIBITION is reported as 51%. Work on `COC(=O)c1cc(C(=O)N2CCCCC2C)n(-c2ccccc2)n1` (configuration not stated) yielded an INHIBITION of 13.4%. Compound `CC(C)C(=O)NCCNC(=O)CCOc1cccc(F)c1` has an INHIBITION of 48.45%. Compound `CNS(=O)(=O)c1cccc(C(C)NCc2ccc(C)o2)c1` (configuration not stated) has an INHIBITION of 35.4%. For `O=C(Nc1ccc(CC(=O)N2CCCC2)cc1)NC1CC1`, the INHIBITION was 36.2%. With `COc1ccc(Oc2cccc(C#N)n2)cc1CN1CCCC1` the INHIBITION was 25.4%. `O=C(Nc1ccccc1)[C@H]1C[C@H]2CN(S(=O)(=O)C3CC3)C[C@@H]1O2` was tested, and the INHIBITION was 30.3%. Compound `CN(C)c1nccnc1C1CCN(C2CCCCC2O)CC1` (configuration not stated) has an INHIBITION of 17.4%. `CC(C)c1nc(CN(C)C(=O)c2cn3ccsc3n2)cs1` showed an INHIBITION of 50.5%. Work on `CN(CCCNC(=O)c1ccccc1OCC(N)=O)CC(F)(F)F` yielded an INHIBITION of -52.1%. In the case of `CNC(=O)C1(c2cnccn2)CCCN1C(=O)c1cccc(F)c1` (configuration not stated), the INHIBITION is reported as 1.5%. Work on `CC(C)N1c2sc(-c3ccccc3)nc2CC1C(=O)NC1CCCC1` (configuration not stated) yielded an INHIBITION of 57.1%. For `O=C(CO)N1CCC(CCc2ccnc(Nc3cnccn3)c2)CC1`, the INHIBITION was 36%. `CN1CCN(CCOc2ccc(NC(=O)c3ccoc3)cc2)CC1` was tested, and the INHIBITION was -6.99%. Work on `Cc1cccc(C)c1-n1nnnc1C1(NCc2ccco2)CCCC1` yielded an INHIBITION of 45.4%. Compound `Cc1nc(CN2CCCC(N(C)Cc3cnn(C)c3)C2)no1` (configuration not stated) has an INHIBITION of 5.48%. Work on `CN(C)C(=O)c1nnc2ccc(N3CCOCC3)cc2n1` yielded an INHIBITION of -13.9%. `Cc1cccc(C(=O)N2C[C@@H](C)[C@@]3(CCN(c4ccsc4)C3=O)C2)n1` was tested, and the INHIBITION was 19.4%. In the case of `CCCN(CCC)C(=O)CN(C)C1CCc2ccccc21` (configuration not stated), the INHIBITION is reported as 15.55%. `Cc1noc(C)c1CN(C)C(=O)COc1cccc(C#N)c1` gave an INHIBITION of 8.08%. `CCCc1cc(N2CCCC2Cn2cc(C)cn2)n2ncnc2n1` (configuration not stated) was tested, and the INHIBITION was -60.9%. With `O=C(CCN1CCOC(CNc2cccnn2)C1)NC1CCCCC1` (configuration not stated) the INHIBITION was 9.64%. `Cc1ccc(C2NC(=O)c3cc(C(C)C)sc3N2)cc1` (configuration not stated) was tested, and the INHIBITION was -4.92%. `CN(C)Cc1cn2c(n1)CN(C1CCOC1)CC2` (configuration not stated) gave an INHIBITION of -4.32%. `CCCc1nc(CN2CCN(Cc3noc(CCC)n3)CC2)no1` was tested, and the INHIBITION was 17.7%. Work on `Nc1ncccc1C(=O)NCc1cccc(Cl)c1` yielded an INHIBITION of 69.8%. Work on `Cn1nnc(NCc2ccc(-c3ccc(Cl)cc3)o2)n1` yielded an INHIBITION of 49.7%. `CC(C)NC(=O)C1(CC2CC(c3ccc(F)cc3)=NO2)CCNCC1` (configuration not stated) was tested, and the INHIBITION was 65.7%. Compound `CC1CCCN(Cc2ccc(OCc3nccn3C)cc2)C1` (configuration not stated) has an INHIBITION of 33.3%. With `COC(=O)CN1CCC(C(F)(F)F)CC1` the INHIBITION was -8.9%. For `Cc1noc(C2CCCN(Cn3cc(Cl)cn3)C2)n1` (configuration not stated), the INHIBITION was -9.39%. Compound `Cc1cccc(-n2cc3[nH]c(=O)[nH]n3c2=O)c1` has an INHIBITION of 36.3%. In the case of `Cc1n[nH]c(C2CN(C(=O)c3cc(Cl)c[nH]3)CCO2)n1` (configuration not stated), the INHIBITION is reported as 31.6%. `COCCC(=O)N1CCC2(CCN(Cc3ccc(C)cc3)CC2)C1` showed an INHIBITION of 4.27%. With `CNC(=O)[C@@H]1C[C@@H](NC(=O)Cc2nonc2C)CN1Cc1sccc1C` the INHIBITION was 51.5%. With `Cc1cnc(-c2nc(NC3CC3)ncc2-c2cc(C)no2)cn1` the INHIBITION was 8.72%. `O=C(C1CCC1)N1C[C@H]2CC[C@@H](C1)N(S(=O)(=O)c1ccccc1)C2` showed an INHIBITION of -49.3%. With `CCN(Cc1cccs1)S(=O)(=O)N(C)C(C)C` the INHIBITION was 44.3%. In the case of `Cc1ccc(S(=O)(=O)CCC(=O)NCc2nnc3n2CCC3)cc1`, the INHIBITION is reported as -2.34%. Compound `CCOC(=O)CNC(=O)c1cccnc1Sc1cc(OC)ccc1OC` has an INHIBITION of 3.58%. `CN1CCOC(CNCc2coc(-c3ccccc3Cl)n2)C1` (configuration not stated) gave an INHIBITION of 16.8%. Work on `CN1CCOC(CNCCOc2ccc(C#N)cc2)C1` (configuration not stated) yielded an INHIBITION of 71.1%. `CC(C)(C)C(=O)NCCc1cc2nc(-c3ccncc3)ccn2n1` showed an INHIBITION of 24.44%. In the case of `Cc1nn(C)c2c(NCc3ccccn3)nc(C(C)C)nc12`, the INHIBITION is reported as 33.7%. `COCc1ncc(CN(Cc2ccncc2)Cc2ccc(C)s2)cn1` was tested, and the INHIBITION was 61.9%. For `CC(C)c1nc2c(n1C)CCN(CCCOc1ccc(C#N)cc1)C2`, the INHIBITION was -2.53%. Work on `Cc1sc2c(C3CCNCC3)nc(Nc3cccc(F)c3)n2c1C` yielded an INHIBITION of 54.6%. `O=C(CC1CCN(c2cccnn2)CC1)Nc1nncs1` gave an INHIBITION of 31.3%. `O=C(CCCOc1ccccc1)N1CCCC(n2cncn2)C1` (configuration not stated) showed an INHIBITION of 14.133%. Work on `CC(C)c1nc(CC(=O)Nc2nc(CN3CCCCCC3)cs2)cs1` yielded an INHIBITION of 59.7%. With `CCc1ccc(CN2C[C@@H]3OCCN(c4ccnc(N(C)C)n4)[C@@H]3C2)o1` the INHIBITION was 85.1%. Work on `CCC[C@H]1CN(Cc2ccc(N(C)C)nc2)C[C@@H]1NC(=O)CCOC` yielded an INHIBITION of 62.2%. Compound `COC(=O)c1ccc(N2CCN(C(=O)c3ccn(C)c(=O)c3)CC2)cc1` has an INHIBITION of 54.5%. `COCCNC(=O)[C@H]1CN(c2ncccn2)C[C@H]2OCC[C@@H]12` showed an INHIBITION of 55.5%. `COCC(c1cccc(C(F)(F)F)c1)N(C)C(=O)c1ccoc1` (configuration not stated) showed an INHIBITION of 40.49%. In the case of `COCC(=O)N1CCC(c2nc3ccc(N4CCCC4)cn3n2)CC1`, the INHIBITION is reported as -18.2%. For `Cc1nc[nH]c1-c1nccn1CCN1CCCOC1=O`, the INHIBITION was 39.6%. Compound `Cc1ccc2cc(C(=O)N3CCN(S(C)(=O)=O)CC3)[nH]c2c1` has an INHIBITION of -11.4%. `COc1ccc(CNC(C)Cn2cccn2)c(OC)c1OC` (configuration not stated) was tested, and the INHIBITION was 25.1%. In the case of `c1cc(CNCC2OCCc3cn(CC4CCOCC4)nc32)ccn1` (configuration not stated), the INHIBITION is reported as 19.9%. In the case of `Fc1cnc(N2CC[C@@H](N3CCOCC3)[C@@H]2Cc2ccncc2)nc1`, the INHIBITION is reported as 21.6%.
